Each structure is given as a SMILES string. Where “and” joins values, the source holds several entries; their conditions need not be identical. Equal values may be shown once. The whole screen tested about 6,400 compounds, of which about 610 (9.5%) were called active. No stated cut-off is given here; in the data, active means activity change below about -70%; inconclusive means no clear call, values can overlap the other calls; inactive means above that. What follows is part of a selection rich in actives, with near analogues and random picks from the rest. Where a structure was tested more than once in an assay, its records may differ in their call.

This assay can be described thus: T. gondii ME49Luc in HeLa cells, luciferase assay, 72 h, no IFN-y (AID 1259421). The note with it: stronger effect = lower value, concentration not given here.
As for `CC(C)(C)[C@@]1(O)CCN2C[C@@H]3c4ccccc4CCc4cccc(c43)[C@H]2C1`, the activity change, negative = inhibition is 13.9% (inactive).

Consider `COc1ccc(C(=O)CCC(=O)O)c2ccccc12`, for which the activity change, negative = inhibition was 2.31% (inactive).

On to `CC1(C)CC(=O)c2c(C(F)(F)F)nn(-c3ccc(C(N)=O)c(NC4CCC(O)CC4)c3)c2C1` (stereo not given), for which the activity change, negative = inhibition was -81.9% (active).

As to `O=c1cc(-c2ccccc2)oc2cccc(O)c12`, the activity change, negative = inhibition was 21.2% (inactive).

Regarding `COc1ncnc(N)c1OC`, the activity change, negative = inhibition is 8.31% (inactive).

As for `CCCCC(F)(F)C(=O)CC[C@H]1[C@H](O)CC(=O)[C@@H]1CCCCCCC(=O)O`, the activity change, negative = inhibition was 34.9% (inactive) and 7.68% (inactive).

Turning to `CC1(C)CCC(c2ccc(Cl)cc2)=C(CN2CCN(c3ccc(C(=O)NS(=O)(=O)c4ccc(N[C@H](CCN5CCOCC5)CSc5ccccc5)c(S(=O)(=O)C(F)(F)F)c4)cc3)CC2)C1`, the activity change, negative = inhibition was -89% (active).

With `CCOC(=O)NCC(Cc1ccc(OCCc2nc(-c3ccccc3)oc2C)cc1)N/C(C)=C/C(=O)c1ccc(C(F)(F)F)cc1` (stereo not given), the activity change, negative = inhibition was -49.9% (inactive).

In the case of `C[N+]1(C)C2CC[C@H]1CC(OC(=O)C(O)c1ccccc1)C2` (stereo not given in full), the activity change, negative = inhibition was 10.1% (inactive).

On to `CC(=O)Oc1c(C)cc(OCC(O)CNC(C)C)c(C)c1C` (stereo not given), for which the activity change, negative = inhibition was -4.5% (inactive).

In the case of `Cc1[nH]c2ccccc2c1CCNC(=O)c1cccs1`, the activity change, negative = inhibition is 9.58% (inactive).

Regarding `C=C1CCC2[C@](C)(CO)[C@H](O)CC[C@@]2(C)[C@@H]1C/C=C1/C(=O)OC[C@H]1O` (stereo not given in full), the activity change, negative = inhibition was 9.67% (inactive).

For `Cn1cc(-c2cnc3ccc4ccc(CS(=O)(=O)NCc5ccccn5)cc4c(=O)c3c2)cn1`, the activity change, negative = inhibition was -4.03% (inactive).

For `CN1CCN(CCCN2c3ccccc3Sc3ccc(Cl)cc32)CC1`, the activity change, negative = inhibition is 16.2% (inactive) and 18.1% (inactive).

`CC(=O)O[C@@H]1CC2C(C)(C)C(=O)CC[C@]2(C)C2CC[C@@]3(C)[C@H](c4ccoc4)OC(=O)C4OC43[C@@]21C` (stereo not given in full): the activity change, negative = inhibition is 21.5% (inactive).

On to `O=C(O)c1cc(=O)c2ccc(Cl)cc2[nH]1`, for which the activity change, negative = inhibition was 9.46% (inactive) and -2.93% (inactive).

Turning to `CC(=O)OCC(=O)[C@@]12OC3(CCCC3)O[C@@H]1CC1C3CCC4=CC(=O)C=C[C@]4(C)[C@@]3(F)[C@@H](O)C[C@@]12C` (stereo not given in full), the activity change, negative = inhibition was -7.19% (inactive) and -8.15% (inactive).

Take `Cc1ccc2c(=O)c3cccc(CC(=O)O)c3oc2c1C`: the activity change, negative = inhibition was 9.87% (inactive).

Consider `OC(CN1CCNCC1)Cn1c2ccc(Br)cc2c2cc(Br)ccc21` (stereo not given), for which the activity change, negative = inhibition was -61.8% (inactive).

Regarding `C[C@]1(Cn2ccnn2)C(C(=O)O)N2C(=O)CC2S1(=O)=O` (stereo not given in full), the activity change, negative = inhibition is 0.084% (inactive).

`NS(=O)(=O)c1cccc2c1c([N+](=O)[O-])cc1[nH]c(=O)c(=O)[nH]c12`: the activity change, negative = inhibition is 4.26% (inactive) and 1.99% (inactive) and 17.2% (inactive).

In the case of `Cc1ccc(-n2[nH]c(C)c(N=Nc3cccc(-c4cccc(C(=O)O)c4)c3O)c2=O)cc1C`, the activity change, negative = inhibition was -77.8% (active).

In the case of `N#CC[C@H](C1CCCC1)n1cc(-c2ncnc3[nH]ccc23)cn1`, the activity change, negative = inhibition is 27.9% (inactive) and 17.6% (inactive).

Regarding `CC[C@@]1(O)C(=O)OCc2c1cc1n(c2=O)Cc2cc3cc(O)ccc3nc2-1`, the activity change, negative = inhibition is -73.3% (active) and -92.8% (active).

In the case of `Cc1cc(I)ccc1Nc1c(C(=O)NOCC2CC2)cc(F)c(F)c1F`, the activity change, negative = inhibition is -58.9% (inactive) and -87.6% (active).

As to `CC[C@@]1(O)C(=O)OCc2c1cc1n(c2=O)Cc2cc3c([N+](=O)[O-])cccc3nc2-1`, the activity change, negative = inhibition is -85.8% (active).

Turning to `O=C(O)C(=O)Nc1cccc(-c2nn[nH]n2)c1`, the activity change, negative = inhibition is 5.48% (inactive).

For `N#Cc1cc2c(OCC(O)CN3CCN(C(c4ccccc4)c4ccccc4)CC3)cccc2[nH]1` (stereo not given), the activity change, negative = inhibition was -30% (inactive).

Take `CCCn1c(=O)c2[nH]cnc2n(-c2ccc(Cl)cc2)c1=O`: the activity change, negative = inhibition is 15.7% (inactive) and 11% (inactive).

As for `CC1=C(CC(=O)O)c2cc(F)ccc2/C1=C\c1ccc(S(C)=O)cc1` (stereo not given), the activity change, negative = inhibition was 13.1% (inactive) and -5% (inactive).

On to `COC1C(O)C(CO)OC1n1cnc2c(NC3CCCCC3)ncnc21` (stereo not given), for which the activity change, negative = inhibition is 10.5% (inactive).

Take `COc1ccc(CCNCC(O)COc2cccc(C)c2)cc1OC` (stereo not given): the activity change, negative = inhibition is 9.54% (inactive).

Take `O=C1c2ccccc2S(=O)(=O)N1CCCN1CCN(c2ncccn2)CC1`: the activity change, negative = inhibition was 6.33% (inactive).

`CCCCOc1ccc(CC(=O)NO)cc1`: the activity change, negative = inhibition is -24.4% (inactive) and -36.9% (inactive).

Take `CCCCNC(=O)c1ccc(Cl)cc1O`: the activity change, negative = inhibition was -69.9% (inactive).

For the compound `Cc1ccc(C(=O)N(CCCN)[C@@H](c2nc3cc(Cl)ccc3c(=O)n2Cc2ccccc2)C(C)C)cc1`, the activity change, negative = inhibition is -72.6% (active).

`COC(=O)c1cc(S(C)(=O)=O)ccc1OC`: the activity change, negative = inhibition was 9.8% (inactive).

On to `COc1cc2ncnc(Nc3ccc(Oc4ccccc4)cc3)c2cc1OC`, for which the activity change, negative = inhibition was 2.86% (inactive).

Turning to `CCCCc1nc2ccn(CC(=O)N(C)C)c(=O)c2n1Cc1ccc(-c2ccccc2-c2nn[nH]n2)cc1`, the activity change, negative = inhibition is 18.6% (inactive) and -0.527% (inactive).

As for `CN(C)C(=O)COC(=O)Cc1ccc(OC(=O)c2ccc(N=C(N)N)cc2)cc1`, the activity change, negative = inhibition was 0.553% (inactive).

As to `Cc1cccc(C)c1NC(=O)CC12CCCN1CCC2`, the activity change, negative = inhibition is 13.3% (inactive).

For `CC(C)(C)c1ccc(C(O)CCCN2CCC(C(O)(c3ccccc3)c3ccccc3)CC2)cc1` (stereo not given), the activity change, negative = inhibition was -86.1% (active) and 8% (inactive).

As for `C=C[C@@H](C1=CC(=O)C(OC)=C(OC)C1=O)c1ccccc1`, the activity change, negative = inhibition was -1.89% (inactive).

For `O=c1[nH]ccc2c(S(=O)(=O)N3CCCNCC3)cccc12`, the activity change, negative = inhibition was 13.8% (inactive) and 2.48% (inactive).

With `COc1ccc(Cn2ccc3ccc(C(=O)NO)cc32)cc1`, the activity change, negative = inhibition was 1.1% (inactive).

For the origin of these results see PubChem BioAssay AID1259421 (Broad Institute, 2018).
